PubChem BioAssay (Tox21)
Results filed as inconclusive are left out. A call without a number means that no potency is given here. Calls of active or inactive are those of the source. Unless noted, calls follow the shape of the dose curve; as a rule, active = well fitted curve in the direction sought with a large enough effect in the repeat runs; inconclusive = weak or mixed curves; inactive = no such curve, though single readings can be large; an effect the other way counts as inactive or inconclusive.

Legend:
[1] = qHTS assay to identify small molecule agonists of the peroxisome proliferator-activated receptor delta (PPARd) signaling pathway - cell viability counter screen (AID 743211); also: nearly all actives have a fitted effect of over 55% in size
In short: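 Luminescent ATP viability assay (CellTiter-Glo, 30 min RT) in UAS-bla HEK293H cells carrying the PPAR delta reporter construct, 3000 cells/well, after a 17 h compound treatment at 37 C.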

[2] = target: Peroxisome proliferator-activated receptor delta (Homo sapiens) (UniProt Q03181); assay: qHTS assay to identify small molecule agonists of the peroxisome proliferator-activated receptor delta (PPARd) signaling pathway (AID 743212; calls by dose curve; also: potency is read from the fitted curve at half-maximal effect)
In short: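 A PPARd-bla HEK293H line with beta-lactamase under an Upstream Activator Sequence is treated with compounds at 37 C. Substrate loading for 2 h at room temperature precedes the fluorescence measurement.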

[3] = qHTS assay to identify small molecule antagonists of the peroxisome proliferator-activated receptor delta (PPARd) signaling pathway - cell viability counter screen (AID 743213); also: nearly all actives have a fitted effect of over 50% in size
In short: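 Viability counter-screen, qHTS format: PPARd-bla HEK293H, L165041 300 nM final, 17 h compound exposure at 37 C, CellTiter-Glo luminescence after 30 min RT.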

[4] = target: Bile acid receptor (Homo sapiens) (UniProt Q96RI1); assay: qHTS assay to identify small molecule antagonists of the farnesoid-X-receptor (FXR) signaling pathway (AID 743217; active = well fitted inhibition curve with a large enough effect in the signal ratio in the repeat runs, not every such curve was filed as active; the % refers to the signal ratio)
In short: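 GeneBLAzer FXR-UAS-bla HEK 293T, CDCA-stimulated (50 uM final). Compound treatment 16 h, 37 °C. Detection: beta-lactamase cleavage of B/G FRET substrate, fluorescence.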

[5] = qHTS assay to identify small molecule agonists of the farnesoid-X-receptor (FXR) signaling pathway - cell viability counter screen (AID 743218); also: nearly all actives have a fitted effect of over 45% in size
In short: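 Parallel cytotoxicity test: compound-treated (16 h, 37 C) HEK 293T FXR-bla reporter cells were lysed with CellTiter-Glo and luminescence recorded.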

[6] = qHTS assay to identify small molecule antagonists of the farnesoid-X-receptor (FXR) signaling pathway - cell viability counter screen (AID 743221; active = well fitted cell-killing curve with a large enough effect in the repeat runs, not every such curve was filed as active; also: nearly all actives have a fitted effect of over 50% in size)
In short: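 In GeneBLAzer FXR-UAS-bla HEK 293T cells stimulated with 50 uM chenodeoxycholic acid (final), compounds acted for 16 h at 37 C. Viability was assessed afterwards by CellTiter-Glo luminescence.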

[7] = target: Vitamin D3 receptor (Homo sapiens) (UniProt P11473); assay: qHTS assay to identify small molecule agonists of the vitamin D receptor (VDR) signaling pathway (AID 743222; calls by dose curve)
In short: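 In VDR-bla cells, compound-induced beta-lactamase expression is quantified by FRET substrate fluorescence. Treatment lasts 16 h at 37C; substrate develops 2 h at room temperature.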

[8] = target: Peroxisome proliferator-activated receptor delta (Homo sapiens) (UniProt Q03181); assay: qHTS assay to identify small molecule antagonists of the peroxisome proliferator-activated receptor delta (PPARd) signaling pathway (AID 743215; active = well fitted inhibition curve with a large enough effect in the signal ratio in the repeat runs, not every such curve was filed as active; the % refers to the signal ratio;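 also: cells stimulated with agonist L165041 at 300 nM final during compound exposure; series mostly up to about 62 µM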)
In short: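 HEK293H UAS-bla, PPARd; agonist L165041 300 nM final with cpd in DMSO; 37 C 17 h; FRET substrate, RT 2 h; fluorescence intensity.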

[9] = target: Bile acid receptor (Homo sapiens) (UniProt Q96RI1); assay: qHTS assay to identify small molecule agonists of the farnesoid-X-receptor (FXR) signaling pathway (AID 743220; active = well fitted activation curve with a large enough effect in the signal ratio in the repeat runs, not every such curve was filed as active; the % refers to the signal ratio)
In short: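 Beta-lactamase reporter under UAS control in GeneBLAzer FXR HEK 293T cells (5000/well) measured with LiveBLAzer FRET substrate after 2 h at room temperature. Compound exposure lasted 16 h at 37C.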

[10] = target: Vitamin D3 receptor (Homo sapiens) (UniProt P11473); assay: qHTS assay to identify small molecule antagonists of the vitamin D receptor (VDR) signaling pathway (AID 743223; active = well fitted inhibition curve with a large enough effect in the signal ratio in the repeat runs, not every such curve was filed as active; the % refers to the signal ratio)
In short: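 Agonist 1alpha,25-dihydroxyvitamin D3 (3 nM in well) was added with each compound to VDR-bla cells preincubated 4 h. Cells stood 16 h at 37C, then FRET substrate 2 h at room temperature; fluorescence intensity recorded.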

Chain of Peroxisome proliferator-activated receptor delta (Homo sapiens) (Q03181 whole entry, looked up): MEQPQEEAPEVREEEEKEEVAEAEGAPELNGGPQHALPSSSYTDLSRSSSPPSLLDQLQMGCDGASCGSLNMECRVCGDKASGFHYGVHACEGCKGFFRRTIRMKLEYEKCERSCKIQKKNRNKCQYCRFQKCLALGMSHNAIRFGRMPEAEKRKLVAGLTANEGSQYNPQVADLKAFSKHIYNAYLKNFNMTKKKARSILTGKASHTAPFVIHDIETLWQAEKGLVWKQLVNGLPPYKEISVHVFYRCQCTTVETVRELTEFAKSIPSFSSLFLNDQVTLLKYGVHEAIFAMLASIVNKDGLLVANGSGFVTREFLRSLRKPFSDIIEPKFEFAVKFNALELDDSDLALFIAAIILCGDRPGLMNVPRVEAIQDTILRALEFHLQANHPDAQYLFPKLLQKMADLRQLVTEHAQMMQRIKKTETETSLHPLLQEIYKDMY
Chain of Vitamin D3 receptor (Homo sapiens) (P11473 whole entry, looked up): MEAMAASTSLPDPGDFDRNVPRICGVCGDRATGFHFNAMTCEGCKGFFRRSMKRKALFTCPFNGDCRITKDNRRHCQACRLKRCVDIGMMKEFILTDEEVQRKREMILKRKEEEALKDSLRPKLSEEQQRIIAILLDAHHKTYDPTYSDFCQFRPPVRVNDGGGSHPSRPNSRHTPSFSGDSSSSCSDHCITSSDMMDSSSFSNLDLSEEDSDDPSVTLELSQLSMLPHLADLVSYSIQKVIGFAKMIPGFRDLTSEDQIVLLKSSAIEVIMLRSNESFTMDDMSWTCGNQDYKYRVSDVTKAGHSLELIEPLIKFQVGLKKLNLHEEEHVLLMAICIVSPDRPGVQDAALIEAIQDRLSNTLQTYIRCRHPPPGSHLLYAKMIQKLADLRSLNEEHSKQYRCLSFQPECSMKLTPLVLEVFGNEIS
Chain of Bile acid receptor (Homo sapiens) (Q96RI1 whole entry, looked up): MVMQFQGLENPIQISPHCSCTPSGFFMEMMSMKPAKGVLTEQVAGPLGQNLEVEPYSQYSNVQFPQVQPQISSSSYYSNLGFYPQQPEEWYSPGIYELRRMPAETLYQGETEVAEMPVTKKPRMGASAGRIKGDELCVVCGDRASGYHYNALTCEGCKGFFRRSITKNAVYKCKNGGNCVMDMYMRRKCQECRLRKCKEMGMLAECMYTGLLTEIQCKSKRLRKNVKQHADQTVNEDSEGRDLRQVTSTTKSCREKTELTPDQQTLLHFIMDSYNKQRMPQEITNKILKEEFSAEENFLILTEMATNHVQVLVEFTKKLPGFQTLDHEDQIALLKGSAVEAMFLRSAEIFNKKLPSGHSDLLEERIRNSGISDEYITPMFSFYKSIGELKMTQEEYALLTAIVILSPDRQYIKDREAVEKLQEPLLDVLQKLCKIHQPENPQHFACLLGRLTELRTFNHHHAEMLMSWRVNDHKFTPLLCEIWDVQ

Structure (SMILES) | outcome [1] | Potency [2] | outcome [3] | outcome [4] | outcome [5] | outcome [6] | outcome [7] | outcome [8] | outcome [9] | outcome [10]
C=CCc1ccc(OC)c(OC)c1 | inactive | inactive | inactive | inactive | inactive | inactive | inactive |  |  | 
N#Cc1ccccc1 | inactive | inactive | inactive | inactive | inactive | inactive | inactive | inactive | inactive | inactive
CC1(C)NC(=O)NC1=O | inactive | inactive | inactive |  | inactive | inactive | inactive | inactive |  | inactive
C=CC[N+](C)(C)CC=C | inactive | inactive | inactive |  | inactive | inactive | inactive | inactive |  | inactive
COc1ccc([N+](=O)[O-])cc1N | inactive | inactive | inactive | inactive | inactive | inactive | inactive |  |  | inactive
COCCCN | inactive | inactive | inactive |  | inactive | inactive | inactive | inactive |  | 
CC(=O)Oc1ccc(C)cc1 | inactive | inactive | inactive |  | inactive | inactive |  | inactive |  | 
CC(C)c1cccc(C(C)C)c1 | inactive | inactive | inactive | inactive | inactive | inactive | inactive | inactive |  | inactive
CC(=O)OCc1ccco1 | inactive | inactive | inactive |  | inactive | inactive | inactive | inactive |  | inactive
c1ccc(Oc2ccccc2)cc1 | inactive | inactive | inactive | inactive | inactive | inactive | inactive | inactive |  | inactive
CC(C)CCCCCCCOC(=O)CCCCC(=O)OCCCCCCCC(C)C | inactive | inactive | inactive | inactive | inactive | inactive | inactive |  | inactive | inactive
CC(C)OP(=O)(CP(=O)(OC(C)C)OC(C)C)OC(C)C | inactive | inactive | inactive | inactive | inactive | inactive | inactive | inactive |  | inactive
O=C1c2ccccc2CCc2ccccc21 | inactive | inactive | inactive | inactive | inactive | inactive |  | inactive | inactive | 
C=C(C)CNCC | inactive | inactive | inactive |  | inactive | inactive | inactive | inactive |  | inactive
CCCCCCCCCCCC(=O)OC | inactive | inactive | inactive | inactive | inactive | inactive | inactive |  |  | inactive
COc1ccc(OC)cc1 | inactive | inactive | inactive |  | inactive | inactive | inactive | inactive |  | inactive
CC(=O)c1ccc(O)cc1 | inactive | inactive | inactive | inactive | inactive | inactive | inactive |  |  | inactive
CCNc1ccccc1 | inactive | inactive | inactive | inactive | inactive | inactive | inactive |  |  | inactive
CC(C)OC(=O)COc1ccc(Cl)cc1Cl | inactive | inactive | inactive | inactive | inactive | inactive |  |  |  | 
C[Si]1(C)O[Si](C)(C)O[Si](C)(C)O[Si](C)(C)O1 | inactive | inactive | inactive | inactive | inactive | inactive | inactive | inactive |  | inactive
COC(=O)CCCC(=O)OC | inactive | inactive | inactive | inactive | inactive | inactive | inactive | inactive |  | inactive
O=C1C(c2[nH]c3ccccc3c2O)=Nc2ccccc21 | inactive | inactive | inactive | inactive | inactive | inactive |  |  |  | 
CCOC(=O)n1ccn(C)c1=S | inactive | inactive | inactive | inactive | inactive | inactive |  | inactive |  | 
CC(C)(Oc1ccc(CCNC(=O)c2ccc(Cl)cc2)cc1)C(=O)O | inactive | 38.9 µM (active) | inactive | inactive | inactive | inactive | inactive | inactive |  | inactive
Clc1ccccn1 | inactive | inactive | inactive | inactive | inactive | inactive | inactive |  | inactive | inactive
NCCCCCCN | inactive | inactive | inactive |  | inactive | inactive | inactive | inactive |  | inactive

Structure (SMILES) | outcome [1] | Potency [2] | outcome [3] | outcome [4] | outcome [5] | outcome [6] | outcome [7] | outcome [8] | outcome [9] | outcome [10]
CSc1ccc(Cl)cc1 | inactive | inactive | inactive | inactive | inactive | inactive | inactive |  |  | inactive
C[C@]12CC[C@@H]3c4ccc(O)cc4CC[C@H]3[C@@H]1C[C@@H](O)[C@@H]2O | inactive | inactive | inactive |  | inactive | inactive | inactive | inactive |  | inactive
C=CC(C)CCCC(C)(C)O (stereo unspecified) | inactive | inactive | inactive |  | inactive | inactive | inactive | inactive |  | inactive
CCCOC(=O)c1ccccc1 | inactive | inactive | inactive |  | inactive | inactive | inactive | inactive |  | inactive
CC(C)=CCl | inactive | inactive | inactive | inactive | inactive | inactive | inactive |  |  | inactive
O=S(=O)(O)c1ccc(N=Nc2c(O)ccc3cc(S(=O)(=O)O)ccc23)cc1 | inactive | inactive | inactive | inactive | inactive | inactive | inactive | inactive |  | inactive
O=C(O)c1ccccc1C(=O)O | inactive | inactive | inactive |  | inactive | inactive |  | inactive |  | 
OCc1cccc(Oc2ccccc2)c1 | inactive | inactive | inactive | inactive | inactive | inactive | inactive | inactive |  | inactive
C[C@]12CCC(=O)C=C1CC[C@@H]1[C@@H]2[C@@H](O)C[C@@]2(C)[C@H]1CC[C@]2(O)C(=O)CO | inactive | inactive | inactive |  | inactive | inactive | inactive | inactive |  | inactive
CC1(C)S[C@@H]2[C@H](NC(=O)COc3ccccc3)C(=O)N2[C@H]1C(=O)O | inactive | inactive | inactive |  | inactive | inactive | inactive | inactive |  | 
Nc1ccc(Cl)c(N)c1 | inactive | inactive | inactive | inactive |  | inactive | inactive |  | inactive | inactive
O=[N+]([O-])c1ccc2nc[nH]c2c1 | inactive |  | inactive | inactive | inactive | inactive |  | inactive |  | 
O=C(O)c1cc2ccccc2cc1O | inactive | inactive | inactive |  | inactive | inactive | inactive |  |  | inactive
NCCNCCN | inactive | inactive | inactive |  | inactive | inactive | inactive |  |  | inactive
C=C(C)C(=O)OCC(C)C | inactive |  | inactive | inactive | inactive | inactive | inactive | inactive | inactive | inactive
CCCCCCCCCCO | inactive |  | inactive | inactive | inactive | inactive | inactive |  |  | 
CC(C)CC(=O)CC(C)CC(C)C (stereo unspecified) | inactive |  | inactive | inactive | inactive | inactive |  | inactive |  | 
CCCCC(C=O)CC (stereo unspecified) | inactive |  | inactive | inactive | inactive | inactive | inactive | inactive |  | 
CCOCC(=O)O | inactive | inactive | inactive |  | inactive | inactive | inactive |  |  | inactive
Cc1ccc2ncccc2c1 | inactive |  | inactive |  | inactive | inactive |  | inactive |  | 
OC1C(O)C(O)C(O)C(O)C1O (stereo unspecified) | inactive |  | inactive | inactive | inactive | inactive | inactive | inactive |  | inactive
CCNc1cccc(C)c1 | inactive |  | inactive |  | inactive | inactive | inactive | inactive |  | inactive
CN/C(=C\[N+](=O)[O-])NCCSCc1csc(CN(C)C)n1 | inactive |  | inactive |  | inactive | inactive |  | inactive |  | 
Cc1ccc([N+](=O)[O-])cc1S(=O)(=O)O | inactive | inactive | inactive |  | inactive | inactive | inactive |  |  | inactive
CN(C)c1ccc(Cc2ccc(N(C)C)cc2)cc1 | inactive |  | inactive | inactive | inactive | inactive | inactive | inactive |  | inactive
